Compound activity from PubChem BioAssay.
Cardiac RTF inh – cardiac RTF calcium sensitivity inhibitors, primary screen, biochemical, IANBD-TnC fluorescence, EC70 calcium; inhibition, % at 7.15 µM; Troponin I, cardiac muscle (Homo sapiens) + Troponin T, cardiac muscle (Homo sapiens) + …; 340,000 tested, 0.12% active; IANBD-labeled cardiac RTF, Ca2+ fluorescence;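 active = inhibition above the mean inhibition of all tested compounds plus 3 SD, cut at about 17% in these data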;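 also: assay run at fixed EC70 calcium of 1.6 mM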
IDE act – human IDE activators in live cells, primary screen, fluorescence polarization, HEK cells, FAbeta-B substrate; Insulin-degrading enzyme (Homo sapiens), P14735; FAbeta-B cleavage; 0% vehicle, 100% cell-free pure enzyme wells; activation, % at 5.96 µM; 340,000 tested, 0.073% active;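 active = activation above the mean of all tested compounds plus 3 SD, set per screening campaign, cut at about 17% in these data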
IDE cell inh – human IDE inhibitors in live cells, primary screen, fluorescence polarization, HEK cells, FAbetaB substrate; 320,000 tested, 0.41% active; Insulin-degrading enzyme (Homo sapiens), P14735; inhibition, % at 5.59 µM; FAbetaB cleavage;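 active = percent inhibition above the average of all tested compounds plus 3 SD, set per screening campaign, cut at about 16% in these data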;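 also: IDE supplied by intact live HEK cells; FP after avidin binding of uncleaved biotin substrate so inhibition keeps polarization high; 0% = DMSO wells and 100% = 60 µM reference IDE inhibitor Ii1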
cardiac RTF act – cardiac RTF calcium sensitivity activators, primary screen, biochemical, IANBD-TnC fluorescence, EC20 calcium; 340,000 tested, 0.24% active; IANBD-labeled TnC RTF fluorescence at EC20 calcium; 0% EC20 calcium, 100% full calcium; Troponin I, cardiac muscle (Homo sapiens) + Troponin T, cardiac muscle (Homo sapiens) + …; activation, % at 7.2 µM;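 active = activation above the mean over all tested compounds plus 3 SD, cut at about 30% in these data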;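 also: rise in fluorescence read as greater calcium sensitivity of cardiac thin filaments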
IDE inh confirm – human IDE inhibitors in live cells, confirmation, fluorescence polarization, HEK cells, FAbetaB substrate. shares compounds with IDE cell inh. FAbetaB cleavage. inhibition, % at 5.59 µM. 1,200 tested, 51% active;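 active = mean inhibition across triplicate wells above the cutoff set by the earlier primary insulin-degrading enzyme screen, cut at about 16% in these data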;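 also: 0% = DMSO wells and 100% = 60 µM reference IDE inhibitor Ii1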
HEK293 tox – cytotoxicity in HEK cells, cytotoxicity control for IDE inhibitor project, cell-based, luminescence. shares compounds with IDE cell inh. HEK293 cytotoxicity, ATP luminescence. inhibition, % at 5.59 µM. 1,200 tested, 28% active. AID 449730, 2010; in the data active = inhibition above about 22%;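 also: 0% = vehicle wells and 100% = reference cytotoxic drug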
IDE FP artifact – fluorescent or optically active artefacts, dose response, artefact control for IDE inhibitor project, biochemical, fluorescence polarization. shares compounds with IDE cell inh. FP counterscreen for fluorescent artifacts, IDE probe project. IC50, µM. 30 tested, under 10 active; call rule not given here
* marks the source's active call; other numbers are inactive results; nt = not tested or not shown. This is a sample that favours compounds with a hit; in the whole collection about 0.71% have one here.

SMILES	Cardiac RTF inh	IDE act	IDE cell inh	cardiac RTF act	IDE inh confirm	HEK293 tox	others
CCC(c1nnnn1CS(=O)(=O)c1ccc(C)cc1)N1CCC(C(N)=O)CC1 (configuration not stated)	-2	7	3	-4	nt	nt
O=C(c1ccc2ncsc2c1)N1CCN(c2nc3ccccc3s2)CC1	-8	-18	25*	1	13	42*
Cc1ccc(N(CC(=O)NC(C)(C)C)C(=O)CNC(=O)c2cccs2)cc1C	-6	5	1	3	nt	nt
COc1ccc(NC(=O)CN(C)C(=O)c2cc3c(s2)CCCCC3)cc1	-6	-3	7	-4	nt	nt
N#Cc1ccc(OCC(=O)NCC(c2cccs2)N2CCOCC2)cc1 (configuration not stated)	-6	3	-5	-4	nt	nt
O=C(O)c1cccnc1Nc1cccc(C(F)(F)F)c1	-2	-6	4	12	nt	nt
Clc1cccc(-c2nnc(SCc3nc4ccccc4[nH]3)n2-c2ccccc2)c1	nt	nt	nt	nt	nt	nt	IDE FP artifact=>55
CN(C)c1nc(SCC(=O)Nc2ccccc2)nc(N2CCOCC2)n1	-20	-13	20*	-1	16	8
COc1ccccc1N1CCN(C2CCCN(C(=O)Cn3cccn3)C2)CC1 (configuration not stated)	4	-3	-1	-1	nt	nt
Cn1cc(/C=C/c2cc[n+](C)cc2)c2cc(F)ccc21	-383	-25	31*	317*	75*	77*
CN(C)c1nc(SCC(=O)Nc2ccc(Cl)c(Cl)c2)nc(N2CCOCC2)n1	-9	-56	23*	1	9	27*
O=C(CNC(c1ccccc1)c1ccccc1)Nc1ccccc1Br	1	1	-1	3	nt	nt
CCn1c(-c2cc(-c3ccccc3OC)nc3ccccc23)n[nH]c1=S	7	-23	16*	-2	10	8
N#C/C(=C\c1ccc(N2CCCCC2)o1)C(=O)Nc1cccc(Br)c1	-155	-103	140*	146*	79*	42*
Cc1c(C)n2c(SCC(=O)N3CCOCC3)nnc2[nH]c1=O	-12	2	5	-1	nt	nt
CCN1C(=O)[C@@H]2Cc3c([nH]c4ccccc34)C(c3ccc(OC)cc3)N2C1=S (some centres not stated)	-28	-47	41*	28	20*	61*
CN1CCN(c2oc(-c3ccccc3)nc2S(=O)(=O)c2ccc(Br)cc2)CC1	0	3	5	2	nt	nt
CC(=O)C1C(=O)c2c(cccc2[N+](=O)[O-])C1=Nc1cccc(Cl)c1 (configuration not stated)	-3	-5	-1	4	nt	nt
CCN(CC)c1ccc(/C=C(/C#N)c2nc3ccccc3[nH]2)c(OC(C)C)c1	-291	-154	141*	148*	149*	32*
CCN1/C(=C/c2ccc3cc(C)ccc3[n+]2CC)Sc2ccccc21	-52	-58	91*	47*	136*	113*
CC(CCCC(C)(C)O)NC(=O)c1ccc(OC2CCN(C(=O)C3CC3)CC2)cc1 (configuration not stated)	-1	1	2	-1	nt	nt
COc1ccc(Cl)cc1C(=O)Nc1cccc(-c2ccc3nncn3n2)c1	9	-6	17*	-6	-1	22*
Cc1cccc(Nc2ncnc3c2cnn3C)c1	5	-15	8	-8	nt	nt
CCCCN1C(=O)/C(=C/C=C2/CC(C)(C)CN2C)SC1=S	-457	-130	107*	396*	149*	28*
CCn1cc(C(=O)NNC(=O)c2ccc(Cl)cc2)c(=O)c2ccc(C)nc21	11	8	2	-1	nt	nt
SMILES	Cardiac RTF inh	IDE act	IDE cell inh	cardiac RTF act	IDE inh confirm	HEK293 tox	others
O=C1CC(c2ccccc2)c2ccccc21 (configuration not stated)	-6	2	7	-2	nt	nt
O=C1CCNc2ccc(-c3ccccc3)cc21	-71	7	-2	64*	nt	nt
Cc1cc(OCc2nc(N)nc(N)c2-c2ccc(Cl)c(Cl)c2)ccc1[N+](=O)[O-]	-5	0	nt	-5	nt	nt
CC(C)c1ccccc1-n1c(SCc2cc(=O)oc3ccc4ccccc4c23)nnc1-c1cccnc1	-7	-59	24*	-3	13	21
CCCC(C)CO (configuration not stated)	-2	3	-2	4	nt	nt
CCN1CCN(Cc2c(O)ccc3c2O/C(=C\C=C\c2ccccc2)C3=O)CC1	-137	-23	1	140*	nt	nt
COc1cc(/C=C(\C#N)C(=O)NCc2cccs2)ccc1O	2	-41	34*	8	45*	9
O=C(/C=C/c1ccc(O)cc1)c1ccccc1	-8	-15	3	0	nt	nt
CC1(C)Cc2c(cnn2-c2ccc(F)cc2)C(NC(=O)CN2CCCC2=O)C1 (configuration not stated)	-11	9	0	-1	nt	nt
COc1cc(/C=C2\SC(=Nc3ccccc3)NC2=O)cc(Cl)c1O	-92	-112	134*	63*	150*	28*
Cc1c(C(=O)c2ccc([N+](=O)[O-])cc2)c(=O)n(C)c(=O)n1C	-5	3	6	-1	nt	nt
CCOc1cccc(C(=O)Nc2nc(-c3ccc(S(=O)(=O)N4CCOCC4)cc3)cs2)c1	-4	-16	23*	-2	9	38*
CCN(CC)c1ccc(/C=C(\C#N)C(N)=S)cc1	-282	-101	22*	200*	13	11
CCN1C(=O)/C(=C/C=C2/SCCN2C)SC1=S	-128	-44	27*	136*	69*	21
O=C1c2cccc3c(N4CCCCC4)ccc(c23)C(=O)N1c1cccc(O)c1	-120	-140	124*	59*	153*	25*
COc1ccccc1N1CCN(S(=O)(=O)CCNC(=O)C23CC4CC(CC(C4)C2)C3)CC1	0	-20	20*	0	9	32*
CCCN1C(=O)/C(=C/C=C2\N(CC)c3ccccc3C2(C)C)SC1=S	-69	-29	16*	52*	114*	17
CN(Cc1cccc(Cl)c1Cl)c1ccc(S(=O)(=O)N2CCCCC2)cc1[N+](=O)[O-]	-25	-6	6	5	nt	nt
O=S(=O)(c1ccc(F)c(F)c1F)N1CCN(C(=S)Nc2ccccc2)CC1	14	3	-1	-1	nt	nt
